# Laboratory results taken from PubChem BioAssay AID602393 (Broad Institute, 2012).
# The whole screen tested about 350,000 compounds, of which about 7,000 (2%) were called active. The entries come from a sample that favours actives as a whole. Values without a mark were called inactive. Rule as the data show it: active = activation above about 40%; inconclusive = no clear call, values can overlap the other calls; inactive = below that.
# Test: Bmi1 luciferase reporter increase in mESCs, primary screen, esBAF inhibitor project, mouse ES cells, Bmi1 luciferase knock-in, single point (AID 602393);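 also: 0% = median of the plate's neutral control wells and 100% = double that signal; a rise in the Bmi1 reporter signal indicates esBAF inhibition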
# Details: 24 h, at 12.5 µM, active compounds read high, 100% = twice the neutral-well signal
row,SMILES,reporter increase
1,Cc1nn(Cc2ccc(Cl)c(Cl)c2)c(C)c1NC(=O)c1cc(C2CC2)on1,7.59%
2,NS(=O)(=O)c1ccc(N=Nc2c(O)[nH]c3ccc(Br)cc23)cc1,-6.6%
3,CN1C(=O)c2cc(NC(=O)C3CCCCC3)ccc2OC[C@H]2O[C@@H](CC(=O)NC3CCCC3)CC[C@@H]21,0.376%
4,Cn1c(=NC(=O)c2ccco2)sc2cccc(F)c21,29%
5,C[C@H]1CN([C@@H](C)CO)C(=O)c2cc(C#CC(C)(C)O)cnc2O[C@H]1CN(C)C(=O)CC1CC1,2.32%
6,COc1cc(/C=N/N2CCN(c3ccccc3)CC2)ccc1OC(C)=O,7.78%
7,COc1ccccc1C(=O)N1C[C@H]2[C@@H](c3ccccc31)[C@H](CO)N2C(=O)C1CC1,-3.8%
8,C[C@@H]1CN([C@@H](C)CO)C(=O)Cc2cc(NS(=O)(=O)c3ccc(F)cc3)ccc2O[C@@H]1CN(C)S(=O)(=O)c1cccs1,4.77%
9,COC(=O)c1sccc1N/N=C(\C)c1ccc(F)c(Cl)c1,11.8%
10,Fc1cccc(Cc2c(-c3ccc(Cl)cc3)nc3ccc(Cl)cn23)c1,7.58%
11,COCC(=O)Nc1ccc2c(c1)C(=O)N(C)[C@@H]1CC[C@@H](CC(=O)NCCCN(C)C)O[C@@H]1CO2,12.8%
12,CCCNC(=O)C[C@@H]1CC[C@H]2[C@H](COc3ccc(NS(=O)(=O)c4ccccc4C)cc3C(=O)N2C)O1,0.502%
13,CCc1ccc(NC(=O)N2CCc3ccccc3C2)cc1,60.4% (active)
14,C[C@H](CO)N1C[C@H](C)[C@@H](CN(C)C(=O)Nc2ccccc2)Oc2ncc(C3=CCCC3)cc2C1=O,1.19%
15,O=C(C[C@@H]1CC[C@H](NC(=O)Nc2cc(F)ccc2F)[C@H](CO)O1)NCc1ccncn1,4.9%
16,C[C@@H]1CCCCO[C@H](CN(C)C)[C@H](C)CN([C@@H](C)CO)C(=O)c2cc(NS(=O)(=O)c3ccccc3)ccc2O1,-0.305%
17,COc1ccccc1NC(=O)CSc1nc2sc3c(c2c(=O)n1-c1ccccc1)CCN(C)C3,50.8% (active)
18,Cc1ccc(-c2cnc3c(c2)C(=O)N([C@H](C)CO)C[C@@H](C)[C@@H](CN(C)C(=O)CN(C)C)O3)cc1,-1.4%
19,Cc1ccc(C)c(S(=O)(=O)N2CCCOC2CNC(=O)C(=O)NC2CCCCC2)c1 (centres undefined),51.3% (active)
20,COc1ccc(N=Cc2c(O)[nH]c3ccccc23)cc1OC,73.5% (active)
21,O=C(Oc1ccc([N+](=O)[O-])cc1)c1ccc2ccccc2n1,0.987%

row,SMILES,reporter increase
1,COc1ccccc1-c1cc(C(=O)N2CCCCC2)no1,52.4% (active)
2,C[C@H](CO)N1C[C@H](C)[C@@H](CN(C)C(=O)C2CCC2)Oc2cc(C3=CCCCC3)ccc2S1(=O)=O,0.47%
3,COc1ccc([C@H]2CC(=O)C=C(/C=C/c3ccccc3)C2)cc1,70.2% (active)
4,CCc1c(C)c2ccc(OC3CCCCC3=O)cc2oc1=O (centres undefined),65.6% (active)
5,CCN(CC)S(=O)(=O)c1ccc(-c2cn3ccc(C)cc3n2)cc1,42.3% (active)
6,COC(=O)C[C@@H]1CC[C@@H]2[C@H](COc3ccc(NC(=O)c4ccccc4OC)cc3C(=O)N2C)O1,-4.7%
7,COc1ccc(CN(C)C[C@@H]2OCCCC[C@H](C)Oc3ccc(NS(C)(=O)=O)cc3C(=O)N([C@@H](C)CO)C[C@H]2C)cc1,-1.93%
8,O=C(C[C@H]1C[C@@H]2c3cc(NC(=O)CC4CC4)ccc3O[C@@H]2[C@H](CO)O1)NCc1ccccn1,0.771%
9,CC(C)NC(=O)N(C)C[C@H]1Oc2ncc(C#CC3CC3)cc2C(=O)N([C@H](C)CO)C[C@@H]1C,-3.17%
10,Cc1ccc(C(=O)NC(=S)Nc2ccccc2C)cc1,69.2% (active)
11,COc1ccc(CN(C)C[C@H]2OCCCC[C@H](C)Oc3ccc(NC(=O)NC4CCCCC4)cc3C(=O)N([C@@H](C)CO)C[C@@H]2C)cc1,2.7%
12,COCC1CCN(C(=O)C2CCC(=O)N(CC3CCCCC3)C2)CC1 (centres undefined),-0.459%
13,CCOC(=O)C1(Cc2ccccc2C)CCCN(C(=O)CN2C(=O)CSC2=O)C1 (centres undefined),15.7%
14,CN(C)c1cc[n+](Cc2ccccc2)cc1,12.9%
15,CCCn1nnnc1NC(=O)COc1ccc(Cl)cc1C,-3.97%
16,N#CC(=C1CCCC1)c1nc(-c2ccc(Cl)cc2)cs1,58.5% (active)
17,O=C(C1CCC1)N1CCCCN2[C@H](CO)[C@H](c3ccc(-c4cccc(F)c4)cc3)[C@H]2C1,-5.73%
18,CSc1ccccc1OCc1cc(C(=O)N(C)CCc2c(C)n[nH]c2C)no1,-2.74%
19,O=C(C[C@H]1C=C[C@@H](NS(=O)(=O)c2ccc(F)cc2)[C@@H](CO)O1)NC1CCC1,-2.06%
20,CCCNC(=O)Nc1ccc2c(c1)C(=O)N(C)C[C@@H](OC)[C@H](C)CN(C(=O)C1CCCCC1)[C@H](C)CO2,5.09%
21,CCNC(=O)C[C@@H]1CC[C@H](NC(=O)NC2CCCCC2)[C@H](CO)O1,-1.71%

row,SMILES,reporter increase
1,CCC(=O)N1C[C@H](C)[C@H](OC)CN(C)C(=O)c2ccc(NC(=O)Nc3ccc(Cl)cc3)cc2OC[C@H]1C,4.13%
2,C[C@@H]1CN([C@@H](C)CO)S(=O)(=O)c2ccc(/C=C/c3ccccc3)cc2O[C@@H]1CN(C)C(=O)Nc1cc(F)ccc1F,2%
3,c1ccc(-c2cc(-c3ccccc3)[nH]n2)cc1,42.5% (active)
4,O=C(C[C@H]1C=C[C@H](NC(=O)c2cnccn2)[C@@H](CO)O1)NCc1ccccc1F,-2.01%
5,C[C@H](CO)N1C[C@H](C)[C@@H](CN(C)S(=O)(=O)c2ccc(Cl)cc2)Oc2ccc(NS(C)(=O)=O)cc2CC1=O,-2.32%
6,COC(=O)c1ccc(CNC(=O)c2ccc3oc(C(C)C)nc3c2)cc1,49% (active)
7,Cc1ccc(S(=O)(=O)Nc2cccc3c2O[C@@H](CN(C)C(=O)Nc2ccccc2)[C@H](C)CN([C@@H](C)CO)C3=O)cc1,-4.19%
8,COc1ccc(C2=NN(C(=O)CSc3nc(=O)n4ccc(C)cc4n3)C(c3ccc(C)cc3)C2)cc1 (centres undefined),9.03%
9,Cc1ccn2c(-c3csc(Nc4ccc(C(=O)O)cc4)n3)c(C)nc2c1,3.65%
10,COc1ccc(NC(=O)N(C)C[C@@H]2Oc3ncc(-c4ccc(C#N)cc4)cc3C(=O)N([C@@H](C)CO)C[C@H]2C)cc1,-0.692%
11,N#CCSc1nc(-c2ccccc2)nc2ccc(F)cc12,-3.61%
12,Cc1ccc(NC(=S)Nc2ccc(F)cc2)cc1,9.65%
13,C[C@H](CO)N1C[C@H](C)[C@@H](CN(C)C(=O)Nc2ccc3c(c2)OCO3)Oc2ccc(NS(=O)(=O)c3ccc(Cl)cc3)cc2CC1=O,-3.55%
14,O=C(NN=Cc1ccc2c(c1)CCC2)c1ccccc1O,59.3% (active)
15,COc1cccc(C(=O)NNS(=O)(=O)c2ccc(F)cc2)c1,-2.92%
16,Cc1ccc(-c2nnc(SC(C)C#N)n2N)cc1 (centres undefined),0.696%
17,O=c1c2cc(Br)ccc2nc(-c2cccc(Cl)c2)n1O,-7.05%
18,O=C(C[C@H]1C=C[C@@H](NC(=O)CC2CC2)[C@H](CO)O1)NCc1ccc(-c2ccccc2)cc1,1.19%
19,Cc1cccc(CSc2ccc(-c3cccs3)nn2)c1,50.5% (active)
20,CC1CCCN(CC(=O)Nc2cc(Cl)ccc2Oc2ccccc2)C1 (centres undefined),0.159%
21,COc1ccc(C=C(C#N)C#N)c(CSc2ccccn2)c1,-8.92%

row,SMILES,reporter increase
1,Cc1cc(Cl)c2oc(C(=O)N(C)C(C)c3ccccn3)c(C)c2c1 (centres undefined),31.4%
2,COCCCNC(=O)c1ccc(-c2c(C)noc2C)c2ccoc12,78.5% (active)
3,COc1ccc(S(=O)(=O)N(C)C[C@H]2OCCCC[C@@H](C)Oc3ccc(NS(=O)(=O)c4ccc(C)cc4)cc3C(=O)N([C@@H](C)CO)C[C@@H]2C)cc1,7.8%
4,Cc1nc2ccc(C(=O)N/N=C/c3ccc(O)cc3)cc2[nH]1,-6.33%
5,CCC(=O)Nc1ccc2c(c1)OC[C@@H](C)N(CC1CC1)C[C@H](C)[C@H](OC)CN(C)C2=O,2.9%
6,C/C=C/c1cnc2c(c1)C(=O)N([C@H](C)CO)C[C@H](C)[C@@H](CN(C)S(=O)(=O)c1ccccc1F)O2,0.934%
7,O=C(NCCc1c[nH]c2ccccc12)c1cccc(Br)c1,11.6%
8,COc1ccc(NC(=O)N(C)C[C@@H]2OCCCC[C@H](C)Oc3ccc(NS(=O)(=O)c4c(C)noc4C)cc3C(=O)N([C@@H](C)CO)C[C@@H]2C)cc1,10.5%
9,O=C(Nc1ccc(N2CCOCC2)cc1)c1ccc2c(c1)OCO2,39.9%
10,COc1cc(-c2noc(C3CCCN(S(=O)(=O)c4cccc(Cl)c4)C3)n2)cc(OC)c1OC (centres undefined),0.345%
11,O=C(N/N=C/c1c[nH]c2ccccc12)c1ccccc1O,51.9% (active)
12,Oc1ccccc1-c1cc(-c2ccc(Cl)cc2)n[nH]1,21.6%
13,O=C(NCc1ccccc1)C1CCN(C(=O)Cc2ccccc2)CC1,1.43%
14,O=C(Nc1ccc(F)cc1)N[C@H]1C=C[C@@H](CC(=O)N2CCOCC2)O[C@H]1CO,-15.4%
15,Cc1nc(-c2ccccc2)sc1-c1nnc(C2CC2)o1,76.8% (active)
16,COC(=O)CSc1nc(C)c2ccc(OC)cc2n1,-3.51%
17,Cc1ccc(OCC(=O)NCCCNC(=O)c2cccnc2)cc1C,-1.38%
18,COc1ccc2[nH]cc(CCN3C(=O)c4ccc(C(=O)O)cc4C3=O)c2c1,77% (active)
19,O=C(NC(Cc1c[nH]c2ccccc12)C(=O)N/N=C/c1ccc(Br)cc1)c1cccs1 (centres undefined),4.44%
20,O=C(COC(=O)c1ccccc1)c1ccc2c(c1)OCCO2,1.23%
21,CCC(=O)N1C[C@@H](C)[C@H](OC)CN(C)C(=O)c2ccc(NC(=O)C3CCOCC3)cc2OC[C@@H]1C,-3.82%
